Results published in PubChem BioAssay (NCI).
About 83,000 compounds went through this panel and 20% of them were active in at least one assay; those are over-represented in the sample as a whole.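 Each cell line was grown in a 96-well plate and treated with one concentration of compound for 48 hours. Values below 10 were considered active.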 The source made the active and inactive calls.

Columns and labels:
Assay in all cases: NCI-60 one-dose screen, 48 h (100 = growth as untreated, 0 = no growth, -100 = all killed)
Details in all cases: 10 µM unless noted
T-47D breast = system: T-47D breast
BT-549 breast = system: BT-549 breast
MDA-MB-435 melanoma = system: MDA-MB-435 melanoma
SW-620 colon = system: SW-620 colon
MCF7 breast = system: MCF7 breast
HCT-116 colon = system: HCT-116 colon
HCC-2998 colon = system: HCC-2998 colon
KM12 colon = system: KM12 colon

Measured: growth

COc1ccc2c(c1)C(=Nc1cc(OC)c(OC)c(OC)c1)C(=O)N2
inactive: T-47D breast 98.7% | BT-549 breast 99% | MDA-MB-435 melanoma 118% | SW-620 colon 102% | MCF7 breast 105% | HCT-116 colon 51% | HCC-2998 colon 125% | KM12 colon 105%

CN(C)CCC(=O)Nc1ccc(-n2cc(-c3cccc(NC(=S)Nc4cccc(-c5cn(-c6ccc(NC(=O)CCN(C)C)cc6)nn5)c4)c3)nn2)cc1
active: MCF7 breast 5.07%
inactive: T-47D breast 69.1% | BT-549 breast 81.6% | MDA-MB-435 melanoma 110% | SW-620 colon 17.4% | HCT-116 colon 26.7% | HCC-2998 colon 101% | KM12 colon 56.3%

Nc1ccn(C2O[C@H](CO)[C@@H](O)[C@@H]2O)c(=O)n1 (stereo partly specified)
inactive: T-47D breast 80.5% | BT-549 breast 81.2% | MDA-MB-435 melanoma 45.3% | SW-620 colon 45.9% | MCF7 breast 24% | HCT-116 colon 32.4% | HCC-2998 colon 53.5% | KM12 colon 58.1%

COc1ccc(-c2nc3sc4c(c3c(=O)[nH]2)CCCCCC4)cc1
active: MDA-MB-435 melanoma 2.83%
inactive: T-47D breast 64.2% | BT-549 breast 75.3% | SW-620 colon 29% | MCF7 breast 54.1% | HCT-116 colon 33.9% | HCC-2998 colon 80.9% | KM12 colon 34.8%

Nc1ccc2c(c1)Cc1cc(Cl)c(Cl)cc1-2
inactive: T-47D breast 85.3% | BT-549 breast 60.4% | MDA-MB-435 melanoma 28.1% | SW-620 colon 38.1% | MCF7 breast 30% | HCT-116 colon 49.5% | HCC-2998 colon 66.4% | KM12 colon 52.2%

Cc1ccc(/C=C/C(=O)c2ccc(F)cc2)s1
inactive: T-47D breast 62.9% | BT-549 breast 76.7% | MDA-MB-435 melanoma 52.1% | SW-620 colon 30.4% | MCF7 breast 35.9% | HCT-116 colon 25.8% | HCC-2998 colon 88% | KM12 colon 67.3%

O=C1Nc2ccc(Cl)cc2[C@@](C#CC2CC2)(C(F)(F)F)O1
inactive: T-47D breast 70.4% | BT-549 breast 117% | MDA-MB-435 melanoma 88% | SW-620 colon 107% | MCF7 breast 105% | HCT-116 colon 82.9% | HCC-2998 colon 108% | KM12 colon 86.1%

COc1cc(-c2nnc(-c3nc(-c4cc(OC)c(OC)c(OC)c4)n4ccccc34)o2)ccc1N
inactive: T-47D breast 54.5% | BT-549 breast 67.1% | MDA-MB-435 melanoma 82.5% | SW-620 colon 87% | MCF7 breast 71.2% | HCT-116 colon 54.2% | HCC-2998 colon 89.1% | KM12 colon 68.3%

O=CN1N=C(c2ccc(Nc3ccnc4cc(Cl)ccc34)cc2)CC1c1ccc(Cl)cc1 (stereo unspecified)
inactive: T-47D breast 23.1% | BT-549 breast 55.3% | SW-620 colon 32.9% | MCF7 breast 18.4% | HCT-116 colon 11.7%
active: MDA-MB-435 melanoma -19.6% | HCC-2998 colon -20.4% | KM12 colon 9.13%

CC(=O)c1ccccc1NC(=O)C(C)(c1ccccc1)c1ccccc1
inactive: T-47D breast 67.7% | BT-549 breast 75.7% | MDA-MB-435 melanoma 98.6% | SW-620 colon 93.4% | MCF7 breast 102% | HCT-116 colon 42.1% | HCC-2998 colon 108% | KM12 colon 85%

Nc1nc(Nc2ccccc2SSc2ccccc2Nc2nc(N)nc(-c3ccc(I)cc3)n2)nc(-c2ccc(I)cc2)n1
inactive: T-47D breast 67.1% | BT-549 breast 70.8% | MDA-MB-435 melanoma 86.7% | SW-620 colon 94.3% | MCF7 breast 76% | HCT-116 colon 50.1% | HCC-2998 colon 105% | KM12 colon 37.2%

CC[C@@H](c1ccc(O)c(O)c1)[C@@H](CC)c1ccc(O)c(O)c1
active: T-47D breast -8.01% | SW-620 colon 5.74% | HCT-116 colon 9.12%
inactive: BT-549 breast 98% | MDA-MB-435 melanoma 62.9% | MCF7 breast 98.8% | HCC-2998 colon 103% | KM12 colon 102%

CO[C@H]1/C=C/O[C@@]2(C)Oc3c(C)c(O)c4c(O)c(c(/C=N/N5C(C)CN(Cc6ccc(C#N)cc6)CC5C)c(O)c4c3C2=O)NC(=O)/C(C)=C\C=C\[C@H](C)[C@H](O)[C@@H](C)[C@@H](O)[C@@H](C)[C@H](OC(C)=O)[C@@H]1C (stereo partly specified)
active: BT-549 breast -0.569% | HCC-2998 colon 2.4%
inactive: T-47D breast 18.1% | MDA-MB-435 melanoma 26.1% | SW-620 colon 31.5% | MCF7 breast 11.9% | HCT-116 colon 18.5% | KM12 colon 15.8%

Cc1[nH]ccc2cc3nc4ccccc4c3cc12
inactive: T-47D breast 27.7% | BT-549 breast 60.3% | MDA-MB-435 melanoma 33.9% | SW-620 colon 22.1% | HCT-116 colon 22% | HCC-2998 colon 33.7% | KM12 colon 29%
active: MCF7 breast 7.1%

COc1cnc2c(c1)C(=O)c1c-2n(CCCNC2=NCCS2)c(=O)c2cc(F)ccc12
inactive: T-47D breast 19.1% | BT-549 breast 13.4% | MDA-MB-435 melanoma 41.8% | HCC-2998 colon 65.5% | KM12 colon 46.7%
active: SW-620 colon -22% | MCF7 breast 3.19% | HCT-116 colon -75.3%

CC(=O)Nc1cc2c3c(cccc3c1)-c1ccccc1-2
inactive: T-47D breast 75.4% | BT-549 breast 64.7% | MDA-MB-435 melanoma 68.4% | SW-620 colon 99.7% | MCF7 breast 96.9% | HCT-116 colon 95.9% | HCC-2998 colon 87.8% | KM12 colon 51.1%

COc1ccc(Oc2ccccc2NC(=O)CNC(=O)c2cccc3ccccc23)cc1
inactive: T-47D breast 41.6% [5 µM] | BT-549 breast 30.9% [5 µM] | SW-620 colon 25.6% [5 µM] | MCF7 breast 23.5% [5 µM] | HCT-116 colon 10.9% [5 µM] | HCC-2998 colon 33.7% [5 µM] | KM12 colon 26.5% [5 µM]
active: MDA-MB-435 melanoma 1.66% [5 µM]

CC1C(=O)NC2=Nc3ccccc3C(=O)NN21 (stereo unspecified)
inactive: T-47D breast 81.4% | BT-549 breast 96.9% | MDA-MB-435 melanoma 111% | SW-620 colon 97.8% | MCF7 breast 73.9% | HCT-116 colon 90.4% | HCC-2998 colon 100% | KM12 colon 101%

Cc1[nH]cnc1/C=C1\SC(N2CCCCC2)=NC1=O
inactive: T-47D breast 104% | BT-549 breast 105% | MDA-MB-435 melanoma 108% | SW-620 colon 107% | MCF7 breast 108% | HCT-116 colon 106% | HCC-2998 colon 101% | KM12 colon 114%

COc1ccc(OC)c(CCn2cncc2-c2c[nH]c3cc(Br)ccc23)c1
inactive: BT-549 breast 14.1% | MDA-MB-435 melanoma 11.8% | SW-620 colon 33.7% | MCF7 breast 17.2% | HCT-116 colon 23.6% | HCC-2998 colon 69.6% | KM12 colon 41.7%
active: T-47D breast 6.48%

CC(=O)Nc1c(Cl)cc2c(c1Cl)Cc1ccccc1-2
inactive: T-47D breast 89.5% | BT-549 breast 98.8% | MDA-MB-435 melanoma 122% | SW-620 colon 103% | MCF7 breast 91.1% | HCT-116 colon 99.1% | HCC-2998 colon 107% | KM12 colon 97.2%

CCCCCCCCN(CCO)CCCCCCCC
inactive: T-47D breast 97.6% | BT-549 breast 106% | MDA-MB-435 melanoma 108% | SW-620 colon 101% | MCF7 breast 93.5% | HCT-116 colon 104% | HCC-2998 colon 114% | KM12 colon 110%

O=C1OC(Oc2ccccc2)(c2ccccc2)c2ccccc21 (stereo unspecified)
inactive: T-47D breast 100% | BT-549 breast 102% | MDA-MB-435 melanoma 102% | SW-620 colon 106% | MCF7 breast 117% | HCT-116 colon 102% | HCC-2998 colon 104% | KM12 colon 93.3%

CCCCCc1c(C)[nH]c(/C=C2\N=C(c3ccc[nH]3)C=C2Oc2ccc(Cl)cc2)c1C
active: T-47D breast -38.1% [100 µM] | BT-549 breast 0.41% [100 µM] | MDA-MB-435 melanoma -71.7% [100 µM] | SW-620 colon -31.7% [100 µM] | MCF7 breast -68.5% [100 µM] | HCT-116 colon -89.8% [100 µM] | HCC-2998 colon -17% [100 µM] | KM12 colon -75.5% [100 µM]

O=C1OC2(c3ccccc31)c1ccccc1-c1ccccc12
active: MDA-MB-435 melanoma -26.9%
inactive: T-47D breast 90.1% | BT-549 breast 82.7% | SW-620 colon 78.4% | MCF7 breast 52.4% | HCT-116 colon 54.4% | HCC-2998 colon 88.4% | KM12 colon 51.6%

COc1ccc(-c2c3c(N)nc(-c4ccncc4)nc3nc3c2c(C)nn3-c2ccccc2)cc1
inactive: T-47D breast 75.2% | BT-549 breast 87.1% | MDA-MB-435 melanoma 54% | SW-620 colon 34.4% | MCF7 breast 47.7% | HCT-116 colon 15.6% | HCC-2998 colon 102% | KM12 colon 62.9%

COc1ccc(C(=O)COc2cccc(/C=C3\COc4ccc5ccccc5c4C3=O)c2)cc1
inactive: T-47D breast 32% | MDA-MB-435 melanoma 64.8% | SW-620 colon 27.8% | MCF7 breast 16.1% | HCT-116 colon 59.2% | HCC-2998 colon 63.9% | KM12 colon 67.8%
active: BT-549 breast 1.54%

O=C1CSC(c2ccccc2O)N1c1nnc(Cn2ccnc2)o1 (stereo unspecified)
inactive: T-47D breast 60.6% | BT-549 breast 64.5% | MDA-MB-435 melanoma 13.4% | SW-620 colon 61.5% | MCF7 breast 47.9% | HCT-116 colon 50.8% | HCC-2998 colon 67.1% | KM12 colon 45.1%

CCCCCN(CCCCC)CCCNc1c2c(nc3ccc(Cl)cc13)CCCC2
active: HCT-116 colon 5.37%
inactive: T-47D breast 38.1% | BT-549 breast 36.2% | MDA-MB-435 melanoma 66.4% | SW-620 colon 33.5% | MCF7 breast 35.5% | HCC-2998 colon 16.3% | KM12 colon 55.5%

O=C1NCCc2c1noc2-c1ccccc1
inactive: T-47D breast 89.3% | BT-549 breast 97% | MDA-MB-435 melanoma 106% | SW-620 colon 109% | MCF7 breast 92.9% | HCT-116 colon 88.3% | HCC-2998 colon 99.9% | KM12 colon 103%

Cc1ccc(-c2cc(-c3ccccc3)n(-c3ccccc3)n2)cc1
inactive: T-47D breast 74.6% | BT-549 breast 101% | MDA-MB-435 melanoma 89% | SW-620 colon 99.9% | MCF7 breast 97.5% | HCT-116 colon 29.9% | HCC-2998 colon 99.1% | KM12 colon 106%

Nc1nc(SCc2cccnc2)c2ncn(C3OC(CO)C(O)C3O)c2n1 (stereo unspecified)
inactive: T-47D breast 110% | BT-549 breast 98.1% | MDA-MB-435 melanoma 104% | SW-620 colon 97.9% | MCF7 breast 94.9% | HCT-116 colon 93.8% | HCC-2998 colon 96.6% | KM12 colon 98.4%
